Laboratory results from PubChem BioAssay (Tox21).
Values without a mark were called inactive. Results filed as inconclusive are left out. Where a call stands in place of a potency, no number is given. Activity calls are given as the source filed them. Calls come from the whole dose curve; as a rule, active = well fitted curve in the direction sought with a large enough effect in the repeat runs; inconclusive = weak or mixed curves; inactive = no such curve, though single readings can be large; an effect the other way counts as inactive or inconclusive.

Assays:
[1] = A CellTox Green Cytotoxicity Assay to monitor cytotoxicity in HEK293 cells - 40 hour (AID 1224871); note: nearly all actives have a fitted effect of over 45% in size
Method in brief: (§1)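 Dead-cell fluorescence measured kinetically: asymmetric cyanine dye, HEK293, 600 cells/well, 5 h settle, 23 nL cpd/DMSO, 37 C, reads 0–40 h every 8 h.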

[2] = qHTS RealTime-Glo MT Cell Viability Assay in HEK293 cells - 16 hour (AID 1224872); note: top concentration of the series differs between compounds; nearly all actives have a fitted effect of over 50% in size
Method in brief: (§2)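 Tox21 10K qHTS, HEK293, 600 cells/well, RealTime-Glo reagent co-dispensed with cells; 5 h preincubation, compound by pintool, 37 C, luminescence at 0–40 h.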

[3] = qHTS RealTime-Glo MT Cell Viability Assay in HepG2 cells - 8 hour (AID 1224873); note: nearly all actives have a fitted effect of over 55% in size
Method in brief: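 HepG2 cells mixed with RealTime-Glo MT reagents (NanoLuc plus cell-permeant prosubstrate) were seeded at 600 cells/well, incubated 5 h at 37 C/5% CO2, then pinned with compounds in DMSO; nonlytic luminescence tracked viability during 40 h treatment.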

[4] = A CellTox Green Cytotoxicity Assay to monitor cytotoxicity in HEK293 cells - 24 hour (AID 1224875); note: series mostly up to about 77 µM; nearly all actives have a fitted effect of over 45% in size
Method in brief: as §1

[5] = A CellTox Green Cytotoxicity Assay to monitor cytotoxicity in HepG2 cells - 16 hour (AID 1224876); note: nearly all actives have a fitted effect of over 45% in size
Method in brief: (§3)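 First, HepG2 cells (600/well) mixed with reagent were plated; second, after 5 h at 37 C they received compounds via pintool; third, fluorescence was measured at 0 h through 40 h at 8 h intervals.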

[6] = qHTS RealTime-Glo MT Cell Viability Assay in HepG2 cells - 32 hour (AID 1224877); note: nearly all actives have a fitted effect of over 55% in size
Method in brief: (§4)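 Cells + NanoLuc/prosubstrate dispensed (600 cells/well) → 5 h at 37 C/5% CO2 → compounds in DMSO transferred → 40 h incubation at 37 C, luminescence read at 0, 8, 16, 24, 32, 40 h.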

[7] = A CellTox Green Cytotoxicity Assay to monitor cytotoxicity in HepG2 cells - 24 hour (AID 1224878); note: nearly all actives have a fitted effect of over 45% in size
Method in brief: as §3

[8] = A CellTox Green Cytotoxicity Assay to monitor cytotoxicity in HepG2 cells - 40 hour (AID 1224879); note: nearly all actives have a fitted effect of over 40% in size
Method in brief: as §3

[9] = qHTS RealTime-Glo MT Cell Viability Assay in HEK293 cells - 0 hour (AID 1224880)
Method in brief: (§5)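 600 HEK293 cells per well, dispensed already mixed with RealTime-Glo MT reagents. Compound dosing came 5 h later. The same wells were read for luminescence at 0, 8, 16, 24, 32 and 40 h of exposure at 37 C.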

[10] = A CellTox Green Cytotoxicity Assay to monitor cytotoxicity in HEK293 cells - 32 hour (AID 1224881); note: nearly all actives have a fitted effect of over 40% in size
Method in brief: as §1

[11] = A CellTox Green Cytotoxicity Assay to monitor cytotoxicity in HepG2 cells - 0 hour (AID 1224882); note: nearly all actives have a fitted effect of over 35% in size
Method in brief: as §3

[12] = A CellTox Green Cytotoxicity Assay to monitor cytotoxicity in HepG2 cells - 32 hour (AID 1224883); note: nearly all actives have a fitted effect of over 50% in size
Method in brief: as §3

[13] = qHTS RealTime-Glo MT Cell Viability Assay in HepG2 cells - 16 hour (AID 1224885); note: nearly all actives have a fitted effect of over 50% in size
Method in brief: as §4

[14] = qHTS RealTime-Glo MT Cell Viability Assay in HEK293 cells - 8 hour (AID 1224887); note: top concentration of the series differs between compounds; nearly all actives have a fitted effect of over 50% in size
Method in brief: as §5

[15] = A CellTox Green Cytotoxicity Assay to monitor cytotoxicity in HEK293 cells - 16 hour (AID 1224888); note: nearly all actives have a fitted effect of over 35% in size
Method in brief: as §1

[16] = A CellTox Green Cytotoxicity Assay to monitor cytotoxicity in HepG2 cells - 8 hour (AID 1224890); note: nearly all actives have a fitted effect of over 45% in size
Method in brief: as §3

[17] = qHTS RealTime-Glo MT Cell Viability Assay in HEK293 cells - 40 hour (AID 1224874); conditions: RealTime-Glo luminescence; max response: hits give low values; note: nearly all actives have a fitted effect of over 50% in size
Method in brief: as §5

[18] = A CellTox Green Cytotoxicity Assay to monitor cytotoxicity in HEK293 cells - 8 hour (AID 1224884); note: nearly all actives have a fitted effect of over 35% in size
Method in brief: as §1

[19] = qHTS RealTime-Glo MT Cell Viability Assay in HEK293 cells - 24 hour (AID 1224886)
Method in brief: as §2

[20] = qHTS RealTime-Glo MT Cell Viability Assay in HepG2 cells - 0 hour (AID 1224889); note: nearly all actives have a fitted effect of over 50% in size; note: potency is the fitted concentration of half-maximal effect
Method in brief: as §4

Row | Structure (SMILES) | Potency [1] | Potency [2] | outcome [3] | Potency [4] | Potency [5] | Potency [6] | Potency [7] | Potency [8] | outcome [9] | Potency [10] | Potency [11] | Potency [12] | outcome [13] | Potency [14] | Potency [15] | Potency [16] | max response [17] [%] | Potency [18] | Potency [19] | Potency [20]
1 | C[C@]12CCC(=O)C=C1CC[C@@H]1[C@@H]2CC[C@@]2(C)[C@H]1CC[C@]2(O)C(=O)CO | inactive | inactive | inactive | inactive | inactive | inactive | inactive | inactive | inactive | inactive | inactive | inactive | inactive | inactive | inactive | inactive |  |  |  | 
2 | CCOc1ccc2nc(N)sc2c1 | inactive | inactive | inactive |  | inactive | inactive | inactive | inactive | inactive | inactive | inactive | inactive | inactive | inactive | inactive |  | -4.71 | inactive | inactive | inactive
3 | CCOC(=O)C(Br)c1ccccc1 (stereo not drawn) | inactive | inactive | inactive |  | inactive | inactive | inactive |  | inactive | inactive | inactive | inactive | inactive | inactive | inactive | inactive | 15.2 | inactive | inactive | inactive
4 | COC(=O)C(C)O (stereo not drawn) | inactive | inactive | inactive |  | inactive | inactive | inactive | inactive | inactive | inactive | inactive | inactive |  | inactive | inactive | inactive | 3.12 | inactive | inactive | inactive
5 | NC/C=C/C(=O)O | inactive | inactive | inactive |  | inactive | inactive | inactive | inactive | inactive | inactive | inactive | inactive | inactive | inactive | inactive | inactive | 2.11 | inactive | inactive | inactive
6 | CCCCC1CCC(=O)O1 (stereo not drawn) | inactive | inactive | inactive |  | inactive | inactive | inactive | inactive | inactive | inactive | inactive | inactive |  | inactive | inactive | inactive | -3.25 | inactive | inactive | inactive
7 | NCCC(O)(P(=O)(O)O)P(=O)(O)O | inactive | inactive | inactive |  | inactive | inactive | inactive | inactive | inactive | inactive | inactive | inactive | inactive | inactive | inactive | inactive | 3.89 | inactive | inactive | inactive
8 | Oc1ccccc1F | inactive | inactive | inactive |  | inactive | inactive | inactive | inactive | inactive | inactive | inactive | inactive |  | inactive | inactive | inactive | 16.1 | inactive | inactive | inactive
9 | CC(C)C[C@H](NC(=O)OCC1c2ccccc2-c2ccccc21)C(=O)O | inactive | inactive | inactive |  | inactive | inactive | inactive | inactive | inactive | inactive | inactive | inactive | inactive | inactive | inactive | inactive | -12.9 | inactive | inactive | 
10 | CC(=O)N[C@@H](CC(C)C)C(=O)O | inactive | inactive | inactive |  | inactive | inactive | inactive | inactive | inactive | inactive | inactive | inactive | inactive | inactive | inactive | inactive | -2.78 | inactive | inactive | inactive
11 | CCOC(=O)c1ccccc1O | inactive | inactive | inactive |  | inactive | inactive | inactive | inactive | inactive | inactive | inactive | inactive |  | inactive | inactive | inactive | 4.34 | inactive | inactive | inactive
12 | CC(C)Nc1nc(N)nc(Cl)n1 | inactive | inactive | inactive |  | inactive | inactive | inactive | inactive | inactive | inactive | inactive | inactive |  | inactive | inactive | inactive | 10.6 | inactive | inactive | inactive
13 | CCN[C@H]1CN(CCCOC)S(=O)(=O)c2sc(S(N)(=O)=O)cc21 | inactive | inactive | inactive |  | inactive | inactive | inactive | inactive | inactive | inactive | inactive | inactive | inactive | inactive | inactive | inactive | -0.402 | inactive | inactive | inactive
14 | CC1(C)O[C@@H]2C[C@H]3[C@@H]4CCC5=CC(=O)CC[C@]5(C)[C@@]4(F)[C@@H](O)C[C@]3(C)[C@]2(C(=O)CCl)O1 | inactive | inactive | inactive | inactive | inactive | inactive | inactive | inactive |  | inactive | inactive | inactive | inactive | inactive | inactive | inactive |  | inactive |  | 5.35 µM (active)
